# PubChem BioAssay AID1220 (Sanford-Burnham Center for Chemical Genomics, 2008)
# In all, about 190,000 compounds went through this assay and about 1,300 (0.68%) were called active. What follows is part of a selection rich in actives, with near analogues and random picks from the rest. Unmarked numbers belong to inactive results. Rule as the data show it: active = inhibition above about 50%; inactive = the rest.
# Target: Mannose-6-phosphate isomerase (Homo sapiens) (UniProt P34949)
# Experiment: human PMI inhibitors, high substrate, primary screen, biochemical, fluorescence intensity, high mannose 6-phosphate (AID 1220)
# Conditions: recombinant PMI enzyme, coupled fluorescence intensity; at 20 µM; stronger effect = higher value
# Mannose-6-phosphate isomerase (Homo sapiens), sequence (P34949 whole entry, looked up): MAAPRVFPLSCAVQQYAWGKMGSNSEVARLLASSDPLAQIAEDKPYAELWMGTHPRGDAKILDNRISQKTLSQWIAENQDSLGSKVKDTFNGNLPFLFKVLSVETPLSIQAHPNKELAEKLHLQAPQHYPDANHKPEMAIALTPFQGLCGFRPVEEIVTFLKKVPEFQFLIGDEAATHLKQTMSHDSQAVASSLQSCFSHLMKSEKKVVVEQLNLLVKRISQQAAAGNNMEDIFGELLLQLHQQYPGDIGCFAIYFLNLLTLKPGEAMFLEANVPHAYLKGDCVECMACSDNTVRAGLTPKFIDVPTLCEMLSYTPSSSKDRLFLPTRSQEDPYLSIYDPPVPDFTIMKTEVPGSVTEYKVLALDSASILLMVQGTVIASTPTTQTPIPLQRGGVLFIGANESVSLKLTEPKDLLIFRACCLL
row,SMILES,inhibition
1,CC1CCc2c(C(=O)Oc3cccc(-n4cnnn4)c3)csc2C1 (stereo not given),15.6%
2,CCOc1ccccc1NC(=S)NCC1CCCO1 (stereo not given),-3.2%
3,Cc1ccc2nc(-c3cccnc3)c(Nc3ccccc3C)n2c1,4.7%
4,Cc1nn(-c2ccccc2)c2c1C1(C(=O)N3c4c(cccc41)C(C)CC3(C)C)C(C#N)=C(N)O2 (stereo not given),21%
5,CC(C)CCNC(=O)C(c1ccc(O)cc1)N(C(=O)C1COc2ccccc2O1)c1cccc(O)c1 (stereo not given),60.7% (active)
6,Cc1ccccc1-n1c(=O)cc(N2CCC3(CC2)OCCO3)[nH]c1=O,7%
7,COc1ccc(NC2CC(=O)N(C(C)C)C2=O)cc1 (stereo not given),8.8%
8,COc1c(C(=O)NCCSC(C)(C)C)ccc2ccccc12,2.8%
9,Cn1c(CNc2nc3ccccc3n2C)nc2ccccc21,3.4%
10,O=C(NC1=NCCS1)c1cccc(S(=O)(=O)N2CCCCC2)c1,7.1%
11,Cc1cc(C)n2c(SC/C(O)=C(\C#N)c3nc4ccccc4[nH]3)nnc2n1,53.4% (active)
12,CCOC(=O)C(NC(=O)Nc1ccccc1)(OCC)C(F)(F)F (stereo not given),5.2%
13,CC(C)N(C(=O)Cn1cc(SCC(N)=O)c2ccccc21)C(C)C,-4.4%
14,CC(=O)OCCCNc1cc(SCc2ccco2)c2nonc2c1[N+](=O)[O-],40.1%
15,O=C(Nc1c(F)cc(F)cc1Br)c1cc2nc(C(F)F)cc(C(F)F)n2n1,18.1%
16,O=C(NC(=S)Nc1cccc2cnccc12)c1ccccc1,54.7% (active)
17,O=S(=O)(Cc1ccccc1Cl)N1CCCC1,8.9%
18,CCN(CC)c1ccc(N=Cc2ccc(N(CC)CC)cc2O)cc1,19.5%
19,COc1ccc(C(=O)Nc2nc3ccc(S(C)(=O)=O)cc3s2)cc1OC,7.7%
20,COc1cc(/C=N/NC(=O)[C@H](Cc2c[nH]c3ccccc23)NC(=O)OCC(C)C)cc([N+](=O)[O-])c1O,14.5%
21,CCN1CCN(c2cc(C)c3cc(NC(=S)N4CCOCC4)ccc3n2)CC1,13.3%
22,OCc1ccnc2c(O)cccc12,59.6% (active)
23,O=C(O)/C=C/C(=O)N1CCN(c2ccccc2F)CC1,2.7%
24,O=C(C/C=N/OCc1ccccc1F)c1cnc(-c2ccc(Cl)cc2)s1,1.3%
25,NC(=O)C1=C[C@@H](c2ccccc2)C[C@@H](OCc2ccc(CO)cc2)O1,66% (active)

row,SMILES,inhibition
1,CCn1cc(C(=O)N2CCn3c(nc4ccccc43)C2)c(=O)c2ccc(C)nc21,-2%
2,CCN(C(=O)CSc1nnc(-c2ccncc2)n1-c1ccccc1)C1CCS(=O)(=O)C1 (stereo not given),-2.5%
3,O=C(Nc1ccccc1)c1cc2c(=O)c3ccccc3oc2nc1C(F)(F)F,4.4%
4,Cc1c(C)c2ccc(OS(C)(=O)=O)c(C)c2oc1=O,-10.6%
5,C=CCN(CC=C)C(=S)Nc1ccc(OC)c(OC)c1,20.1%
6,CCCCOc1ccc(Br)cc1CSC(=N)N,-4.3%
7,CCOc1cc(/C=C2\C(=O)N(c3ccc(C(N)=O)cc3)N=C2C)ccc1OC(=O)c1cccs1,61.4% (active)
8,CN1CC=C2C(C#N)=C(N)C(C#N)(C#N)C(CCc3ccccc3)C2C1 (stereo not given),17.3%
9,Cc1ccc(C2C(C#N)=C(N)Oc3cc4c(cc32)OCO4)cc1 (stereo not given),0.5%
10,CN(C(=O)CSc1nnc(-c2ccc(F)cc2)c2ccccc12)C1CCS(=O)(=O)C1 (stereo not given),-14.8%
11,CCN(CC)c1ccc(N=Cc2ccc([N+](=O)[O-])o2)cc1,59.7% (active)
12,CCOc1ccc(NCC2CCOC(C)(C)C2)cc1 (stereo not given),50.9% (active)
13,COc1ccc(C2CC2/C(=N/OC(=O)c2cccs2)c2ccccc2)cc1 (stereo not given),4.3%
14,Cc1ccccc1NC(=O)C1CCCN(S(=O)(=O)c2c(C)noc2C)C1 (stereo not given),-2.1%
15,CC(=O)N1C(=O)c2cccc3cccc(c23)C(=O)N1C(C)=O,7.9%
16,CC(C)CCN1CCN(C2CCN(c3ccc4c(c3)OCO4)CC2)CC1CCO (stereo not given),52.3% (active)
17,C=CCn1c(COc2ccccc2F)nnc1SCCN1C(=O)c2ccccc2C1=O,10.7%
18,Cc1ccc(S(=O)(=O)O/N=C2\CCCc3ccccc32)cc1,-0.1%
19,COc1ccccc1NC(=O)Cn1cnc2sc(C(=O)NCc3ccco3)c(C)c2c1=O,-4.1%
20,COc1ccc(N=Cc2c(O)ccc3ccccc23)cc1,68.5% (active)
21,COC(=O)Nc1sc2c(c1C(N)=O)CCC(C)C2 (stereo not given),59.6% (active)
22,CC(C)=CCCC1=CCC(/C=N/NC(N)=O)C(C)C1 (stereo not given),-36.5%
23,CCCC(=O)NC(c1ccco1)c1cc([N+](=O)[O-])c2cccnc2c1O (stereo not given),7.9%
24,Cc1ccc(NC2=C/C(=N\S(=O)(=O)c3cccs3)c3ccccc3C2=O)c(C)c1,50.1% (active)
25,Clc1ccc(OCCSc2ncccn2)cc1,11.9%

row,SMILES,inhibition
1,COc1ccc(-c2nn(CCC#N)cc2/C=N/O)cc1OC,10.3%
2,Cc1ccc(N(C(=O)Cn2nnc(-c3ccccc3)n2)C(C(=O)NC2CCCCC2)c2ccccn2)cc1C (stereo not given),6.5%
3,CCOC(=O)c1c(C)nc2c(c1-c1ccccc1)C(=O)c1ccccc1-2,-34.4%
4,COC(=O)c1ccccc1NC(=O)c1ccc(-c2cccc(Cl)c2)o1,6.9%
5,CCOC(=O)c1cnc2ccc(OCC)cc2c1NCc1ccccc1,43.5%
6,CC(=O)Nc1ccc(C(=O)OCC(=O)Nc2ccccc2Sc2ccccc2)cc1,2.4%
7,COC(=O)c1ccc2c(c1)NC1=C(C(=O)CC(C)(C)C1)C(c1ccncc1)N2 (stereo not given),61.3% (active)
8,CC(C)(C)NCCCCOc1ccc(F)cc1,4.1%
9,Cc1ccc2sc(N(CCCN(C)C)C(=O)c3ccc(Br)s3)nc2c1C,-10.3%
10,Cc1ccc(N2C(=O)/C(=C\c3ccco3)SC2=S)cc1,39.7%
11,O=C(Cn1cnc2ccccc2c1=O)Nc1ccc2c(c1)OCO2,1%
12,COC(=O)c1c(N)n(-c2ccc(N3CCOCC3)cc2)c2nc3ccccc3nc12,20%
13,O=C1Nc2ccccc2Oc2cc([N+](=O)[O-])cc(Oc3ccccc3)c21,-3.2%
14,Cc1ccc(C)c(S(=O)(=O)N/N=C2/CCCc3ccccc32)c1,-29.2%
15,COc1ccc(NC(=S)NCCN2CCOCC2)cc1,-3.1%
16,COc1cc(CN2CCNC(=O)C2CC(=O)N2CCCCO2)cc(OC)c1 (stereo not given),52% (active)
17,COc1ccc2ccccc2c1C(=O)/C=C\c1ccoc1,50% (active)
18,CC(=O)NC(=S)Nc1ccc(S(=O)(=O)N2CCOCC2)cc1,-4.7%
19,OCCCc1cn(-c2ccccc2)c2ccccc12,-13.6%
20,Cc1ccc(/C=C/C(=O)c2ccccc2)cc1,11.2%
21,N#CC1=C(N)Oc2cc(O)ccc2C1c1ccccc1 (stereo not given),7.4%
22,CCCCNC(=S)Nc1cccc2cnccc12,3.6%
23,CCOc1ccc(NC(=O)C2CC(C)=C(C)CC2C(=O)O)cc1 (stereo not given),0.7%
24,CCN(CC)C(=O)c1ccc(Cn2cc([N+](=O)[O-])cn2)o1,0%
25,COc1ccc(CCC(=O)NNC(=S)NCc2ccc(F)cc2)cc1,1.2%

row,SMILES,inhibition
1,Cc1ccc(Sc2cnc(N)nc2C)cc1,3.4%
2,Cc1cccc(/C=N\Nc2nnc(-c3ccccc3)c(=O)[nH]2)c1,7.5%
3,CC1CC1C(=O)OCC(=O)NCc1ccc(Cl)cc1Cl (stereo not given),-7.7%
4,CCc1cc(C(=O)N2CCCC(CCC(=O)NCc3cccc(OC)c3)C2)no1 (stereo not given),-5.8%
5,COc1cc(N=c2ssnc2Cl)cc(OC)c1OC,47.1%
6,CCOc1cc(NC(=S)NCC2CCCO2)c(OCC)cc1NC(=O)C1CC1 (stereo not given),5.5%
7,CCCCc1ccc(NC(=S)NCCN2CCOCC2)cc1,-3.3%
8,O=C(CSC1=NCCS1)Nc1cccc2ccccc12,2.9%
9,CCc1ccc(NC(=O)CC2C(=O)Nc3c2c(=O)n(C)c(=O)n3C)cc1 (stereo not given),2.9%
10,CCN(CC)c1ccc(/C=N/N2CCOCC2)cc1,14.3%
11,CCOC(=O)c1c(-c2ccncc2)csc1N,23.1%
12,O=C(c1ccc(Cl)cc1)c1c[nH]c(C(=O)NNc2cccc(Cl)n2)c1,4.5%
13,CCN(c1cccc(C)c1)C(C(=O)Nc1ccc(OC)cc1)c1cc2c(cc1[N+](=O)[O-])OCO2 (stereo not given),54.3% (active)
14,O=C(COc1cccc2cccnc12)NCc1cccs1,37.7%
15,CCC(=O)Nc1cccc2cccnc12,1.3%
16,CN(C)C=C1C(=O)c2ccccc2C1=O,0.8%
17,Cn1c(C(=O)O)cnc1Sc1ncc(C(F)(F)F)cc1Cl,-17.5%
18,CC(C)CCNc1nc(N2CCCC2)c2c(c1C#N)CCN(C)C2,14.4%
19,O=C1NC2=C(CCc3ccccc32)C(c2ccccc2)N1 (stereo not given),2.3%
20,COc1ccc(C(=O)/C=C2\NCC3c4ccccc4CCN3C2=O)cc1 (stereo not given),-140%
21,CC(C)C(=O)Nc1ncc2c(n1)CC(c1cccs1)CC2=O (stereo not given),4%
22,CCN(CC)CCCNC(=O)c1ccc2c(SCC(=O)O)c3c(nc2c1)CCC3,-9.3%
23,COC(=O)C1=C(C)N(CCc2ccc(OC)c(OC)c2)C(=O)/C1=C\N(C)C,-13.2%
24,NC(=O)C1=C[C@@H](c2ccc(C(F)(F)F)cc2)C[C@@H](OCc2ccc(CO)cc2)O1,61.6% (active)
25,CCOC(=O)Cn1cc(/C=C/[N+](=O)[O-])c2ccccc21,8.7%
